Source: PubChem
Dicer inh = blocks human Dicer maturation of pre-miR-21; AID 1347074; cat-ELCCA pre-miR-21 Dicer processing, chemiluminescence; active compounds read high; z-score at 25 µM; 47,000 tested, 6% active; in the data active = z-score above about 3, passing the limit was not always enough;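 also: higher signal means more uncleaved substrate so more Dicer inhibition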
Each line names hits and unclear results; the compound was inactive in the other large screens. This excerpt belongs to a sample that is enriched for hits.

COC(=O)COc1ccc2c(=O)c(Oc3cc(C)cc(C)c3)c(C(F)(F)F)oc2c1	none
S=C(NNc1ccccc1)c1ccccc1	Dicer inh 5.18
Cc1cc2n(n1)C(c1cc(Br)ccc1O)Nc1c(C)cccc1-2 (stereo not given)	none
CC(C)c1ccc(Cc2cn3cc(-c4ccccc4)nc3s2)cc1	none
C=CCC1(O)CC(c2ccccc2)NC(c2ccccc2)C1CC (stereo not given)	none
Cn1c(=O)n(CCCOc2ccc(Cl)cc2)c2ccccc21	none
COc1cccc(Oc2ccc(NC(=O)c3cc4cc(Br)ccc4o3)cn2)c1	Dicer inh 3.1
CN(C)c1ccc(C2C3C(=O)N(Cc4ccccc4)C(=O)C3ON2c2ccccc2)cc1 (stereo not given)	Dicer inh 3.3
COC(=O)c1sc(Br)c(Br)c1OC(=O)c1ccc(Cl)cc1Cl	none
COc1ccc(OC)c(C2C(C(=O)OCC(C)C)=C(C)NC3=C2C(=O)CC(c2cccs2)C3)c1 (stereo not given)	Dicer inh 3.1
O=C(CSc1nc(-c2ccco2)cc(C(F)(F)F)n1)NC1CCCCC1	none
CC1(C)CC(=O)C2=C(C1)Nc1nonc1NC2c1ccc(O)cc1 (stereo not given)	none
Cc1csc2c(=O)sc(NC(=O)c3ccco3)nc12	none
Cc1ccc(-c2[nH]ncc2Sc2ccc(C(F)(F)F)cn2)cc1	none
Cc1c2n(c3ccccc13)CC/C2=N\Nc1cccc(C(F)(F)F)c1	none
CCOC(=O)/C(C#N)=C(/SC)N(C)C	none
COC(=O)c1ccc2c(c1)N(C)S(=O)(=O)c1cnc(SCC(=O)Nc3ccccc3)nc1-2	Dicer inh 5
O=C(CC1(O)C(=O)Nc2ccc(Cl)cc21)c1cccc2ccccc12 (stereo not given)	none
O=C1CC(c2cn(Cc3ccccc3)c3ccccc23)C(=O)N1c1ccc(O)cc1 (stereo not given)	Dicer inh 5.56
COc1ccc([N+](=O)[O-])c(OC)c1C(=O)NCC1CC1	Dicer inh 4.9
CCc1ccc2c(c1)C(NC(C)=O)C(=O)N2 (stereo not given)	none
Cc1cc(F)ccc1S(=O)(=O)Nc1ccc2oc3c(c2c1)CC(C)CC3 (stereo not given)	Dicer inh 6.6
Cc1ccc(C)n1-c1ccc(Br)cc1C(=O)O	none
COc1cc(/C=C(\C#N)C(N)=S)cc(OC)c1OC	none
Cc1cc(C)nc(SCC(=O)Nc2ncccn2)n1	none
C=CCn1c(SCC(=O)Nc2cc(C)nn2-c2ccccc2)nnc1-c1ccc(Cl)cc1	none
CCOC(=O)C1=C(C)Nc2nc3ccccc3n2C1c1ccccc1Cl (stereo not given)	none
Cc1ccsc1C1Nc2nonc2NC2=C1C(=O)CC(C)(C)C2 (stereo not given)	none
C=CCOc1cccc(C(Nc2ccccn2)c2ccc3cccnc3c2O)c1 (stereo not given)	none
CNS(=O)(=O)c1ccc(OC)c(-c2nnc3c4ccccc4c(C)nn23)c1	none
Cc1ccc(-n2ncc3c2ncn2c(COc4ccccc4C)nnc32)cc1	none
COc1cc(C2c3c(oc4ccc(Cl)cc4c3=O)C(=O)N2Cc2ccc3c(c2)OCO3)ccc1O (stereo not given)	none
Cc1cc(C)n2c(SC(CNS(=O)(=O)c3ccccc3)c3ccccc3)nnc2n1 (stereo not given)	none
CC(CN(C)Cc1ccccc1)OC(=O)C1COc2ccccc2O1 (stereo not given)	Dicer inh 3.5
Cc1cccc(Nc2nc(-c3c(C)nc4ccccn34)cs2)c1	Dicer inh 4.62
Cc1cc(=O)[nH]n(-c2ccccc2)c1=O	none
Cc1ccc(C)c(NC(=O)C2Sc3nnc(C)n3NC2c2ccc(Cl)cc2)c1 (stereo not given)	none
O=C(CSc1nnc2sc3ccccc3n12)NC(=O)Nc1ccccc1	none
O=c1[nH]cnc2nc(N3CCOCC3)ncc12	none
Cn1nc(OC(C)(C)C(=O)Nc2ccc(Cl)cc2Cl)cc1C(F)(F)F	none
Cc1cc(C)c2c(c1)CC(C)(C)/C(=N/NC(=O)CC#N)C2=O	none
O=C(Nc1ccc(Oc2ncnc3cc(Cl)ccc23)nc1)c1ccccc1	none
COc1ccc(C2Nc3ccc4ccccc4c3C3=C2C(=O)CCC3)cc1OC (stereo not given)	Dicer inh 4.5
CCO/C=N\C1=C(C#N)C(c2ccc(OC)cc2)c2ccc3ccccc3c2O1 (stereo not given)	none
COc1ccc(-c2c(N)n[nH]c2C)cc1OC	Dicer inh 4.9
CC1=C(C(=O)OCCOC(C)C)C(c2ccccn2)C2=C(CC(C)(C)CC2=O)N1 (stereo not given)	none
CN1CC23C=CC(O2)C(C(=O)O)C3C1=O (stereo not given)	none
O=C(CC1(O)C(=O)Nc2ccccc21)CC1(O)C(=O)Nc2ccccc21 (stereo not given)	none
O=C(O)c1ccc2c(c1)[C@@H]1C=CC[C@@H]1[C@H](c1ccccc1Br)N2	Dicer inh 3.1
Cc1c(NC(=O)O/N=C(/N)c2ccc(Cl)cc2Cl)sc2nc(-c3ccc(Cl)cc3)nn12	none
FC(F)(F)c1cc(-c2ccc3c(c2)CCC3)nc2cc(-c3ccc(Cl)cc3)nn12	none
CCOC(=O)c1c(C)n(C)c2cc(-c3ccc(CC)cc3)c(O)cc12	Dicer inh 3.5
COc1ccc2[nH]cc(C(=O)O)c(=O)c2c1	none
O=C(Nc1ccc2ccccc2n1)c1cccs1	none
CCOc1ccc(C2C(C(=O)OCCSCC)=C(C)NC3=C2C(=O)CCC3)cc1 (stereo not given)	none
CC(C)(C)c1ccc(OC(=O)c2ccco2)cc1	none
N#C/C(=C\Nc1ccc(OC(F)(F)F)cc1)c1nc2ccccc2[nH]1	none
CCCc1cc2c(=O)c(-c3ccc(C(=O)OCC)o3)coc2cc1O	none
Cc1ccc2oc(-c3cc(Br)ccc3O)c(O)c(=O)c2c1	Dicer inh 5.34
O=C1CC(c2c[nH]c3ccccc23)C(=O)N1c1ccccc1 (stereo not given)	none
Cc1nc2c3c4c(sc3ncn2n1)CCC4	none
COc1ccc(-c2cc(-c3ccccc3O)[nH]n2)cc1	Dicer inh 4.6
CC(C)n1c(CN2CCN(c3ccccc3)CC2)nc2c1c(=O)n(C)c(=O)n2C	none
COC(=O)C1=C(C)N(Cc2cccnc2)C(=O)C1	none
Cc1nc2n(CCN3CCOCC3)c3ccccc3n2n1	none
O=C(O)c1ccc(NS(=O)(=O)c2ccc3c4c(cccc24)C(=O)S3)cc1	none
O=C1CC(N2CCN(c3ccccn3)CC2)C(=O)N1c1ccc(F)cc1 (stereo not given)	none
Cc1cc(C)n(CC(=O)Nc2cccc(Cl)c2)c(=O)c1C#N	none
Clc1ccccc1N/N=C/Cc1nnnn1-c1ccccc1	none
Cc1csc2sc(-c3ccnc(SCc4ccccc4)n3)c(C)c12	none
Nc1ccc2nc(CCCc3nc4ccccc4s3)[nH]c2c1	none
COC(=O)c1cc(NS(=O)(=O)c2ccc(Br)cc2)cc(C(=O)OC)c1	Dicer inh 3.9
Cc1cc(NCc2ccc3c(c2)OCO3)ccc1Br	Dicer inh 3.8
Cc1cc(C)nc(SCc2ccccc2)n1	none
CN1CCC(=NOC(=O)Nc2ccc(Cl)cc2)CC1	none
O=C1C=CC(=O)C(CCC2=CC(=O)C=CC2=O)=C1	none
CCc1ccc(CN2CCC(N3CCN(CCO)CC3)CC2)cc1	none
CCOC(=O)NC(=S)Nc1cc(C(F)(F)F)cc(C(F)(F)F)c1	none
C#CC1(NS(=O)(=O)c2ccc(SCC(=O)OCC)c([N+](=O)[O-])c2)CCCCC1	none
COc1ccc(S(=O)(=O)Nc2cccnc2)c(C)c1C	none
CCOC(=O)NC(=S)Nc1ccc(C(C)(C)C)cc1	Dicer inh 5.1
Cc1c(CN(C)C(=O)CSc2nc3c(c(C(F)(F)F)n2)CCc2ccccc2-3)cnn1C	none
CC1CCN(C(=O)CCSc2nc(-c3ccco3)cc(C(F)(F)F)n2)CC1	none
CN(C)CC1CCc2c(c3ccccc3n2C)C1=O (stereo not given)	none
